Measurements reported in the supplement of paper PMC6555819.

Tests used:
Assay in all cases: PBM binding z-score (relative to random genomic background probes); higher = stronger binding; sequences stand for … in GC…GCGATTGACAGCGTAGAATGAAGG
[1] = tested on: RARb homodimer (NR concentration 270 nM)
Outline: (§1)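 Custom Agilent 4×180K protein-binding microarrays carried double-stranded probes, each with a 34-nt variable region. These regions held direct-repeat seeds, single-nucleotide variants, half-site ablations and random human genomic background sequences. Ligand-free nuclear receptor dimers were incubated on the arrays for 1 h, antibodies against each partner (one per run) detected binding, and scanned fluorescence was regression-normalized. Binding z-scores take the random background probes as reference.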

[2] = tested on: RARg:RXRa (NR concentration 270 nM, RXRa partner concentration 90 nM)
Outline: as §1

[3] = tested on: RARg homodimer (NR concentration 270 nM)
Outline: as §1

[4] = tested on: RXRa DBDmut IVT, anti-RXR (DBD mutation: RXRa K156A/R161A, NR concentration 90 nM)
Outline: as §1

[5] = tested on: RXRa homodimer (NR concentration 180 nM)
Outline: as §1

[6] = tested on: THRa:RXRa (NR concentration 90 nM, RXRa partner concentration 90 nM)
Outline: as §1

[7] = tested on: THRa homodimer (NR concentration 90 nM)
Outline: as §1

[8] = tested on: VDR:RXRa (NR concentration 270 nM, RXRa partner concentration 90 nM)
Outline: as §1

[9] = tested on: VDR homodimer (NR concentration 270 nM)
Outline: as §1

Row | Sequence | PBM binding z-score [1] | PBM binding z-score [2] | PBM binding z-score [3] | PBM binding z-score [4] | PBM binding z-score [5] | PBM binding z-score [6] | PBM binding z-score [7] | PBM binding z-score [8] | PBM binding z-score [9]
1 | CCTATTAGTTGACCATAAGGGCAACCAAAGCTCG | 2.24 | 1.55 | 1.14 | 0.788 | 0.828 | 2.02 | 1.47 | 0.939 | 0.747
2 | CCTTACGGGTTAAGGTTATAGCACGGGTGGTACG | 1.42 | 1.43 | 0.999 | -0.691 | 2.18 | 2.64 | 1.75 | 0.894 | 0.766
3 | AGAATGAGGTTAACATCAGGGAAACAGAATACAT | 0.933 | 2.72 | 2.01 | 1.29 | 3.24 | 2.91 | 0.858 | 1.75 | 0.64
4 | GCGACTGGGGCAAAGCAGGCTACCATAAGGTTGG | 0.228 | 0.143 | 0.207 | -0.628 | 0.0152 | 1.59 | -0.688 | -0.662 | -0.862
5 | ACTATTATTTGAGACGAGGGCAACCGATAGGTTG | 1.51 | 0.808 | 0.929 | 1.03 | 0.916 | 1.12 | 1.07 | 1.1 | 1.75
6 | CCGACTGGGCCAAAGGTTACCATACTCAGTACGA | 2.31 | 2.84 | 1.45 | 0.18 | 3.2 | 1.56 | 0.0942 | 1.21 | -0.0479
7 | AGAATGAGGTTATTAAGATCAGGGAGTTGCGGTC | 0.826 | 1.05 | 0.672 | 1.99 | 1.78 | 2.17 | 0.897 | 2.3 | 1.39
8 | TCATATAGGTAAAGGTGAAAGTAGAACGATATGA | 1.35 | 1.71 | 1.43 | 0.637 | 2.2 | 1.36 | -0.513 | 1.01 | -0.148
9 | TTACCAAGGTGGAAGGTCGTTGATGCACGCCTTG | 0.907 | 0.595 | 0.158 | -0.443 | 1.43 | 0.674 | -0.0203 | 0.464 | 0.895
10 | TAGCCCAGGTCAGATCGGGCCAGTATACGCTATA | 2.03 | 2.82 | 3.39 | -0.536 | 1.77 | 4.22 | 0.917 | 0.983 | -0.0558
11 | CAAACTAGGTCACAAAGGTCAAAGTCCGTGCGTA | 5.75 | 7.55 | 8.33 | 3.46 | 8.41 | 4.52 | 2.58 | 7.28 | 6.7
12 | GCAGATAGGTGAAACGCAGGTAACTCAGGGTGGC | 0.000492 | 0.873 | 0.288 | -0.635 | 0.592 | 1.32 | -0.559 | -0.534 | -0.593
13 | TCTGCTAGGTCAACGATGGTCAGCTTATCTGCTA | 3.56 | 4.14 | 4.75 | 1.26 | 2.49 | 3.22 | 0.783 | 1.63 | -0.342
14 | ACTATTAGTTGACTTAGGGCAACCGATACGACGC | 0.899 | 0.818 | 1.01 | 0.684 | 0.661 | 1.53 | 0.316 | 0.152 | 0.121
15 | CGTCCAAGGACAAGGTCAGTGAAAGAGACTCGAA | 3.32 | 3.17 | 3.98 | 1.46 | 2.22 | 3.63 | 2.39 | 1.54 | 0.725
16 | CCAGACAGGTGATAGGTAACTCAGTCTGGTACGC | 0.0377 | 0.156 | 0.068 | -0.237 | 0.368 | -0.116 | -0.179 | -0.0769 | -0.505
17 | CCGACTGGGGCAGAAAGGTTACCAAACCATCCGG | 2.23 | 1.52 | 1.35 | -0.609 | 1.66 | 0.905 | -0.598 | 0.877 | -0.377
18 | CCAGACAGGTGAGGAGGTAACTCAGCCTCGATTA | 0.852 | 0.397 | 0.304 | -0.0213 | 0.216 | 0.684 | 0.59 | 0.00298 | 0.177
19 | ATCGAAGGGTCGTGAGGTGAGTATACAGAAAGGC | 2.09 | 3.05 | 2.55 | 0.87 | 3.4 | 2.84 | 1.51 | 2.38 | 0.783
20 | GATACAGGGTCAGATAGAGGCCAGAGTATGGAAA | 3.28 | 6.34 | 4.42 | 1.75 | 4.42 | 3.16 | 0.893 | 3.49 | 1.42
21 | ATCGAAAGGTCGAGAGGTGAGTATACAGAAAGGC | 3 | 4.69 | 4.09 | 0.518 | 4.53 | 2.37 | -0.0205 | 2.73 | 0.542
22 | ACAGACAGGTGATGAAGATAACTCAGGCTATCAT | 0.036 | 0.0914 | 0.567 | -0.415 | 0.164 | 0.061 | -0.111 | -0.422 | -0.302
23 | AGTCAACGTTCAGGACGAGGTAACGTAAAGCACG | -0.0275 | 0.297 | 0.412 | -0.658 | 0.0619 | 2.08 | 1.42 | -0.317 | -0.0352
24 | TCTGCTACGTCAACGATGGTCAGCTAATCTGCTA | -0.67 | -0.316 | -0.0659 | 0.0473 | -0.261 | -0.616 | -0.92 | -0.548 | -1.61
25 | TCGAGTAGGTTAGTCGGGGCATTCGGCCAACATA | 0.848 | -0.0623 | 0.0417 | -0.081 | -0.218 | 0.974 | -0.521 | 2.15 | 0.124
26 | CAAACTAGGTCACAGAGGTCAGAGTCCGTGCGTA | 5.34 | 6.58 | 7.37 | 3.02 | 6.43 | 4.37 | 2.49 | 7.34 | 4.93
